Data taken from PubChem BioAssay.
“And” between values parts separate entries of the source, which are not always exact repeats. Equal entries are not always repeated. Some compounds were tested as several samples or in several runs, with calls that do not always agree. The source made the active and inactive calls.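 How the source made its calls, unless noted: active means inhibition at or above 50% relative to wild type and mutant plate controls; inactive means inhibition below 50%.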

Tests used:
[1] = inhibitors of TNFa-induced NFkB p65 translocation, primary screen, imaging, HUVEC, MLSMR starter and 10KST1 sets (AID 438;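 active means inhibition above 20% together with a positive visual image hit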;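 further: compound added about 3h40 before a 20 min TNFalpha stimulation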;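 on inhibition: signal is the nuclear over cytoplasmic p65 intensity ratio per well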); settings: HUVEC TNFa-induced p65 nuclear translocation; cell count: measured here: nuclei count (cytotoxicity indicator), at 2.08 µM; inhibition: at 2 µM, stronger effect = higher value, 0% TNFa-plus-vehicle, 100% no-TNFa wells
[2] = inhibitors of mutant huntingtin aggregation, primary screen, imaging, exon1htt(103Q)mCFP cells, high-content imaging (AID 483;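 active means visual image review flags a hit and inhibition of aggregation exceeds 20%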;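 further: compound exposure lasted 3 days before fixation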;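 on nuclei count: percent of the per-plate median nuclei count of sample wells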); settings: exon1htt(103Q)mCFP cell line, aggregate imaging, at 2 µM; inhibition of aggregation: stronger effect = higher value; nuclei count: measured here: cell count, toxicity
[3] = inhibitors of E-selectin induction by TNFa, primary screen, imaging, HUVEC, immunofluorescence, MLSMR starter and 10KST1 sets (AID 487;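 active means visually confirmed hit in the image check and inhibition above 20%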;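 on inhibition: signal is fraction of cell area covered by stained E-selectin grains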;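 on nuclei count: 100% = median nuclei count of all wells on the same plate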); settings: HUVEC TNFalpha-induced E-selectin immunofluorescence imaging, at 2 µM; inhibition: stronger effect = higher value; nuclei count: measured here: cell number, toxicity
[4] = DUSP6 inhibitors restoring Erk phosphorylation by chemical complementation, primary imaging in DUSP6-transfected HeLa (AID 609;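 active means compounds giving at least 50% inhibition in the cell-based MKP-3 phosphatase rescue imaging test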;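 on inhibition: phospho-Erk level distribution per well compared with pooled transfected vehicle control wells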); settings: HeLa MKP-3 transfected, phospho-Erk imaging KS statistic, at 10 µM, cells stimulated with TPA for 15 min
[5] = target: Dual specificity protein phosphatase 6 (Homo sapiens) (UniProt Q16828); experiment: as above; settings: HeLa MKP-3 transfected, phospho-Erk imaging KS statistic; at 10 µM; stronger effect = higher value; cells stimulated with TPA for 15 min
[6] = target: Voltage-gated potassium channel subunit beta-2 (Rattus norvegicus) (UniProt P62483); experiment: KvBeta enzyme negative modulators, primary screen, biochemical, NADPH fluorescence (AID 622;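 active means fluorescence slope higher than the sample average by over 3 SD, cut at about -0.22 in these data, passing the limit was not always enough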;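 further: slope of raw intensity against log time taken from 70 to 1610 s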); settings: recombinant KvBeta, 4-cyanobenzaldehyde reduction, at 10 µM, stronger effect = higher value
[7] = target: Voltage-gated potassium channel subunit beta-2 (Rattus norvegicus) (UniProt P62483); experiment: KvBeta positive modulators, primary screen, biochemical, NADPH fluorescence (AID 623;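 active means NADPH fluorescence slope more negative than the mean of all samples by about 3 SD, 99.7% confidence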;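 further: fluorescence intensity change per second fitted from 20 to 320 s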); settings: Recombinant KvBeta, NADPH fluorescence decrease slope, 10 min; at 10 µM; stronger effect = lower value
[8] = target: Alpha-2C adrenergic receptor (Homo sapiens) (UniProt P18825); experiment: modulators of alpha2C/GIRK thallium flux, primary screen, cell-based, HEK293 alpha2C/GIRK1/2 (AID 624;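 active means fluorescence slope after compound addition differing from the mean of all screened samples at 99.7% confidence, in either direction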;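 further: slope of fluorescence ratio to pre-addition baseline per second over 15 to 24 s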); settings: thallium flux BTC fluorescence, at 10 µM, actives lie on both sides
[9] = inhibitors of larval lipid processing in zebrafish, primary screen, whole organism, PED6 fluorescence, gall bladder and intestine (AID 686;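 active means a full or partial loss of lipid-probe fluorescence in the fish gall bladder, intestine or both, judged by eye; inactive means no fluorescence loss, or compound toxic to the fish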;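 further: larvae 5 to 7 days old with five fish per well; signal comes from phospholipase A2 cleavage of quenched PED6 carried via bile; overnight exposure to compound and PED6 before scoring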); settings: Zebrafish larvae PED6 lipid processing, fluorescence scoring; screened at 20 µM (by protocol)
[10] = inhibitors of Chlamydomonas gravitaxis, primary screen, whole organism, Chlamydomonas reinhardtii, WT vs cilia-less mutant, absorbance, 96-well (AID 463189); settings: OD600 absorbance, 2 days, at 10 µM, stronger effect = higher value;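 further: 0% = wild type cc124 cells in DMSO and 100% = ciliumless bld1 mutant cells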
[11] = inhibitors of Sendai virus-induced IRF3 signaling, primary screen, TLR/RLR signaling modifier project, cell-based, Sendai virus stimulus, luciferase, 10K MLSCN set (AID 602276;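 active means inhibition at or above 50% at 10 µM; inactive means inhibition below 50%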;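 further: firefly luciferase from ISG56 promoter only with Renilla not read in this screen; 0% = Sendai virus plus DMSO and 100% = medium plus DMSO without virus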); settings: HEK293 RL24 IRF3 luciferase reporter, at 10 µM, stronger effect = higher value
[12] = inhibitors of poly I:C-induced TLR3 signaling, primary screen, cell-based, poly I:C stimulus, luciferase, 10K MLSCN set (AID 602277;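 active means inhibition of the reporter signal at or above 50%; inactive means inhibition below 50%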); settings: HEK293-TLR3 RL24 IRF3 luciferase reporter, at 10 µM, stronger effect = higher value
[13] = measured here: cell density z-score
[14] = measured here: nuclear c-Myc green intensity z-score
[15] = measured here: nuclear pErk red intensity z-score, stronger effect = higher value

Voltage-gated potassium channel subunit beta-2 (Rattus norvegicus), sequence (P62483 whole entry, looked up): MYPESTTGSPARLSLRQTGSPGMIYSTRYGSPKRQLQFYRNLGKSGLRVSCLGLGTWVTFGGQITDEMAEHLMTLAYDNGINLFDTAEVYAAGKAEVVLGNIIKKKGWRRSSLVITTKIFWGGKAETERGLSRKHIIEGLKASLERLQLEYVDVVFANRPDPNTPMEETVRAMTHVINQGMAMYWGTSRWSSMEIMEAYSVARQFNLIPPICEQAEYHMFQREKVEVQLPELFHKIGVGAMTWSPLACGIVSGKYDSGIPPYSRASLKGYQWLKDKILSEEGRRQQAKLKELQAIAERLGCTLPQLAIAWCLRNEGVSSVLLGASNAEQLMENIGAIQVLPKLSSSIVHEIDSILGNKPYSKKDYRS
Alpha-2C adrenergic receptor (Homo sapiens), sequence (P18825 whole entry, looked up): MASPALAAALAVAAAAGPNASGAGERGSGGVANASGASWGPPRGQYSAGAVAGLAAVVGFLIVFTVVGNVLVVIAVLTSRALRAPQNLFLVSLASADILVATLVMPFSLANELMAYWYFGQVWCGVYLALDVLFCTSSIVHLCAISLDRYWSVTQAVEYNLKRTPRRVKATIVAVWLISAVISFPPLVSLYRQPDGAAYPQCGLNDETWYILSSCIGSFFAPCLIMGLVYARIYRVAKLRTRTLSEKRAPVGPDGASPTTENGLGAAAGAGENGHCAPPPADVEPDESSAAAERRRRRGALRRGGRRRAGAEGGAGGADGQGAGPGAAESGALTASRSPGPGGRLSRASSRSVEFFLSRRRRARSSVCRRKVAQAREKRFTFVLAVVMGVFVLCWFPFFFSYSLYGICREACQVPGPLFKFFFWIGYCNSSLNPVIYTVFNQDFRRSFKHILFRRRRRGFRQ
Dual specificity protein phosphatase 6 (Homo sapiens), sequence (Q16828 whole entry, looked up): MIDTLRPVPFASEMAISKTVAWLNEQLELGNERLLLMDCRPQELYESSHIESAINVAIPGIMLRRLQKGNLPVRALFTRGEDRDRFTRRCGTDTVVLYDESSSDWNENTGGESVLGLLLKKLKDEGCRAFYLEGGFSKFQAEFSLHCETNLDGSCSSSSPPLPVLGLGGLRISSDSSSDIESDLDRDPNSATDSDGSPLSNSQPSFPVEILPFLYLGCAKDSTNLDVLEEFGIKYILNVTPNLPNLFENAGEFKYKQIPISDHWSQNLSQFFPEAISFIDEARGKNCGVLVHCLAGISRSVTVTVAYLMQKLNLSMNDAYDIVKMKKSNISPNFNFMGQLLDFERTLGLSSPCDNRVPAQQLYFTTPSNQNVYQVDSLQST

Compound | cell count [1] | inhibition [1] | inhibition of aggregation [2] | nuclei count [2] [%] | inhibition [3] | nuclei count [3] [%] | z-score [4, 13] | z-score [4, 14] | z-score [4, 15] | inhibition [5] | fluorescence slope [6] | NADPH fluorescence slope [7] | slope [8] | outcome [9] | inhibition [10] | inhibition [11] | inhibition [12]
CCOC(=O)c1c(C)n(C)c2ccc(OC)c(NC(=O)CCN3CCSCC3)c12 | 476 | 3% (inactive) | 5.7% (inactive) | 112 | -134% (inactive) | 114 | -2.21 | 0.452 | 0.641 | -9.66% (inactive) | -0.464 (inactive) | -6.9e-05 (inactive) | 0.00572 (inactive) | inactive | 4.14% (inactive) | 24.4% (inactive) | 28.3% (inactive)
CCC(NC(C)C)C(O)c1ccc(O)c(O)c1 (stereo not given) | 661 | -7.3% (inactive) | 1% (inactive) | 109 | -51.9% (inactive) | 117 | -1.1 | -0.395 | 0.461 | 7.39% (inactive) | -0.492 (inactive) | -5.8e-05 (inactive) | 0.00513 (inactive) | inactive | 14.5% (inactive) and 0.657% (inactive) | 13.9% (inactive) | 39.3% (inactive)
NS(=O)(=O)c1cc2c(cc1Cl)NC(C(Cl)Cl)NS2(=O)=O (stereo not given) | 646 | -8.4% (inactive) | 4.9% (inactive) | 109 | -57% (inactive) | 134 | -1.31 | -0.533 | 1.7 | -4.44% (inactive) | -0.512 (inactive) | -2e-05 (inactive) | 0.00475 (inactive) | inactive | 3.47% (inactive) | 13.9% (inactive) | 35.5% (inactive)
CN(C)c1nc(N(C)C)nc(N(C)C)n1 | 680 | -4.1% (inactive) | 1.6% (inactive) | 109 | -118% (inactive) | 129 | 1.31 | -0.357 | -1.49 | 11.3% (inactive) | -0.459 (inactive) | 2.8e-05 (inactive) | 0.0048 (inactive) | inactive | 4.91% (inactive) and -7.01% (inactive) | 14.2% (inactive) | 32.5% (inactive)
CCOC(=O)c1[nH]c2ccc(Br)cc2c1NC(=O)CCN1CCC(C(=O)OCC)CC1 | 566 | -16.7% (inactive) | 2.2% (inactive) | 96.4 | -91.6% (inactive) | 130 | 1.13 | -1.08 | 0.103 | -0.674% (inactive) | -0.523 (inactive) | -2.9e-05 (inactive) | 0.00522 (inactive) | inactive | 15.3% (inactive) | 7.83% (inactive) | -1.42% (inactive)
Cc1noc(COc2ccccc2OCC(O)CNC(C)(C)C)n1 (stereo not given) | 623 | -11.7% (inactive) | 16.2% (inactive) | 89.4 | -52.1% (inactive) | 128 | -0.283 | 1.24 | 2.27 | -16.8% (inactive) | -0.496 (inactive) | -2.4e-05 (inactive) | 0.0046 (inactive) | inactive | -3.71% (inactive) | 16.2% (inactive) | 99.7% (active)
C/C=C(/C(=C/C)c1ccc(O)cc1)c1ccc(O)cc1 | 603 | -14.5% (inactive) | 10.1% (inactive) | 112 | -76% (inactive) | 132 | -0.991 | -0.543 | 0.777 | 13.3% (inactive) | -0.459 (inactive) | -5.4e-05 (inactive) | 0.00464 (inactive) | inactive | 25.6% (inactive) | 8.63% (inactive) | 33.1% (inactive)
c1ccc(SCc2nc3ccccc3[nH]2)nc1 | 407 | -12.9% (inactive) | -9.8% (inactive) | 107 | -65.1% (inactive) | 119 | 0.727 | 0.54 | -0.488 | 9.39% (inactive) | -0.624 (inactive) | -2.9e-05 (inactive) | 0.00427 (inactive) | inactive; toxic | 13.1% (inactive) | -49.8% (inactive) | -119% (inactive)
Cc1ccc(-n2nc3cc(Cl)c(NC(=O)c4ccco4)cc3n2)cc1 | 566 | -2.6% (inactive) | -7.2% (inactive) | 112 | -52% (inactive) | 137 | -0.552 | 1.17 | -0.609 | -0.674% (inactive) | -0.459 (inactive) | -5.2e-05 (inactive) | 0.00706 (inactive) | inactive | 6.11% (inactive) | -16.5% (inactive) | -49.9% (inactive)
CN(C)CCCN1c2ccccc2CCc2ccc(Cl)cc21 | 621 | -7.8% (inactive) | -25.6% (inactive) | 113 | -129% (inactive) | 124 | -0.576 | 1.08 | 1.97 | 7.39% (inactive) | -0.41 (inactive) | 3.7e-05 (inactive) | 0.00326 (inactive) | active; weak signal in gallbladder and intestine | 16.7% (inactive) and 70.6% (active) | 14.9% (inactive) | 13.5% (inactive)
